In PubChem BioAssay (NCATS):
Records with an inconclusive call do not appear. Entries that show only a call come without a potency. Calls of active or inactive are those of the source. Calls come from the whole dose curve; as a rule, active = well fitted inhibition curve with a large enough effect; inconclusive = small, poorly fitted or top-dose-only effect; inactive = flat fitted curve, though single readings scatter.

biological target: Calcium and integrin-binding protein 1 (Homo sapiens) (UniProt Q99828); assay: Primary qHTS for Identification of Calcium Integrin Binding Protein 1 (CIB1) Competitor (AID 1508620); conditions: CIB1-GST / FITC-alphaIIb peptide fluorescence polarization; series mostly up to 114 µM;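 note: GST tagged CIB1 binding a fluorescein labelled alphaIIb integrin peptide tracer; top concentration of the series differs between compounds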
Procedure, shortened: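 CIB1-GST (1 uM final) and compound incubated 15 min at room temperature before adding FITC-alphaIIb peptide tracer (100 nM final). Competition for binding read by fluorescence polarization (ex 480, em 540) after another 15 min at room temperature.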

Chain of Calcium and integrin-binding protein 1 (Homo sapiens) (Q99828 whole entry, looked up): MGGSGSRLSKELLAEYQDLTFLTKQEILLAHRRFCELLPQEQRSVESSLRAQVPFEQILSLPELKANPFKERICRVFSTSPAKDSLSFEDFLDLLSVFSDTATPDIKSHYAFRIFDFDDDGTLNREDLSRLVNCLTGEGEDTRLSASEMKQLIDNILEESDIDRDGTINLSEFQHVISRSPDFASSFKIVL

Row | Structure (SMILES) | Potency
1 | Cc1cc(C)nc(NC(=S)N2CCN(c3ccc4ccccc4c3)CC2)c1 | inactive
2 | Cc1ccc(-c2ccc(=O)n(CC(=O)NCCc3ccc(O)cc3)n2)cc1 | inactive
3 | CCOc1ccc(CCNC(=O)c2cc3ccccc3n2Cc2cc(C)cc(C)n2)cc1OCC | inactive
4 | Cc1ccnc(NC(=S)N2CCN(c3ccc(N)cc3)CC2)c1 | inactive
5 | COc1ccc2nc(-c3ccc(N(C)C)cc3)sc2c1 | inactive
6 | Cc1ccc(N2C(=O)c3ccccc3C2=O)c(C)c1 | inactive
7 | Cc1noc(C)c1-c1ccc2ncnc(NCC3CCCCN3C)c2c1 (stereo not drawn) | inactive
8 | Cc1cc2c(s1)c1cnn(Cc3c(C)cc(F)cc3C)c(=O)c1n2C | inactive
9 | CC(C)Nc1cccc(S(=O)(=O)N2CCCN(S(=O)(=O)c3ccc4c(c3)OCCO4)CC2)c1 | inactive
10 | O=S1(=O)N=C(Sc2cc(C(F)(F)F)cc(C(F)(F)F)c2)c2ccccc21 | inactive
11 | CC(=O)Nc1ccc(OCc2cccc(C3Nc4ccccc4C(=O)N3Cc3ccco3)c2)cc1 (stereo not drawn) | inactive
12 | COc1cccc(-c2ccc(=O)n(CC(=O)NCCc3ccccc3)n2)c1 | inactive
13 | O=C(OCC#CCSc1nnc(-c2cccc3ccccc23)o1)c1cc2ccccc2o1 | inactive
14 | c1csc(CCNc2ncnc3ccc(-c4ccc5c(c4)OCO5)cc23)c1 | inactive
15 | CC(C)(C)OC(=O)N1CCN(c2ccc(NCc3ccc(-c4ccccc4F)o3)cc2)CC1 | inactive
16 | O=S(=O)(c1ccc(O)c2ncccc12)N1CCCCC1 | inactive
17 | CN(c1ccccc1)c1ccc(CNc2nn3c(=O)c4ccccc4nc3s2)cc1 | inactive
18 | Cc1csc(CNc2ncnc3ccc(-c4cccc(Cl)c4)cc23)c1 | inactive
19 | COc1ccc(C2Nc3ccccc3C(=O)N2Cc2ccccc2OC)cc1COc1c(C)cc(NC(C)=O)cc1C (stereo not drawn) | inactive
20 | Cc1cc(N[S+](=O)([O-])c2ccc3c(c2)CCC(=O)N3C)ccc1F | inactive
21 | O=C1c2ccccc2NC(c2ccc(-c3cccc(F)c3)o2)N1O (stereo not drawn) | inactive
22 | COc1ccc(C2=Nn3c(nnc3-c3ccc(OC)cc3OC)SC2)c(OC)c1 | inactive
23 | CCNC(=O)c1ccc(-c2ccc3ncnc(NCc4ccc(C)o4)c3c2)o1 | inactive
